Results filed as inconclusive are left out. Activity calls are given as the source filed them. Unless noted, calls follow the shape of the dose curve; as a rule, active = well fitted curve in the direction sought with a large enough effect; inconclusive = small, poorly fitted or top-dose-only effect, or another doubt; inactive = no such curve, though single readings can be large; an effect the other way counts as inactive or inconclusive.
Assays:
[1] = AP1 Signaling Pathway (AID 357; active = well fitted curve in either direction with a large enough effect, not every such curve was filed as active; also: % is scaled to controls: 0 for no effect and ±100 for the full control effect); details: ME-180 AP-1-bla reporter, EGF-induced, beta-lactamase ratio, 5 h; at 38 µM (top of the series)
Outline: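 AP-1-bla ME-180 cells with beta-lactamase reporter under AP-1 response element, stimulated with EC50 EGF; compounds titrated, 5 hours at 37 degrees Celsius. CCF4 read at 460/530 nm ratio; positive and negative modulators judged by AC50.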

[2] = NFAT Signaling Pathway (AID 444; active = well fitted curve in either direction with a large enough effect, not every such curve was filed as active;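 also: carbachol stimulus at about its EC50 of 1 µM final; % is scaled to controls: 0 for no effect and ±100 for the full control effect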); details: Jurkat NFAT-bla M1, carbachol, beta-lactamase ratio, 5 h; at 38 µM (top of the series)
Outline: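 Jurkat cells carrying an NFAT-driven β-lactamase reporter and co-transfected muscarinic M1 receptor were treated with compound plus carbachol (1 uM final, an EC50 level) for 5 h at 37 °C. CCF4 loading followed for 1 h at RT; 460/530 nm ratio gave %activity.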

[3] = Stat Signaling Pathway (AID 446; active = well fitted curve in either direction with a large enough effect, not every such curve was filed as active;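 also: ME-180 cervical cancer cells given 40 pM IL-6 alongside compound; SIE-controlled beta-lactamase reporter measured as 460/530 nm FRET emission ratio; % is scaled to controls: 0 for no effect and ±100 for the full control effect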); details: ME-180 SIE beta-lactamase reporter, IL-6 stimulated, 5 h; at 38 µM (top of the series)
Outline: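 Reporter line: ME-180 cervical carcinoma, SIE-beta-lactamase. Treatment: compound with 40 pM IL-6, 5 hrs, 37 C, in low-serum OPTI-MEM with 10 mM HEPES pH 7.3. Detection: 460/530 nm fluorescence.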

[4] = biological target: Glucocorticoid receptor (Homo sapiens) (UniProt P04150); test: GR-GFP Redistribution (AID 450;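 active = compounds whose dose series gives a full or clear partial fitted curve of increased nuclear translocation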; also: potency is read from the fitted curve at half-maximal effect); details: U2OS GR-GFP nuclear translocation, laser cytometry, 2 h
[5] = biological target: Glucocorticoid receptor (Homo sapiens) (UniProt P04150); test: GR-EFC Redistribution (AID 451; calls by dose curve; also: potency is read from the fitted curve at half-maximal effect); details: CHO-K1 GR-EFC translocation, beta-gal luminescence, 2 h
Outline: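 CHO-K1 cells stably expressing nuclear-localized β-gal enzyme acceptor and GR fused C-terminally to the enzyme donor fragment; ligand-driven nuclear translocation restores β-gal by complementation. Compounds titrated up to 46 uM final, 2 h at 37 °C; luminescence read.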

[6] = biological target: 3',5'-cyclic-AMP phosphodiesterase 4B (Homo sapiens) (UniProt Q07343); test: qHTS Assay for Inhibitors of PDE-IV (AID 607; active = well fitted activation curve with a large enough effect in the main read-out, with a control signal flat, not every such curve was filed as active; also: % of control where 0% means no effect)
Outline: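 Cell-based read-out of cAMP via a modified cyclic nucleotide-gated channel and membrane potential dye (535/590 nm) in HEK293 cells expressing PDE4 endogenously. Compounds tested up to 22.9 uM final; 100 uM RO 20-1724 reference.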

[7] = qHTS Assay for Identification of Small Molecule Agonists for Thrombopoietin (TPO) Signaling Pathway (AID 917); also: % is scaled to controls: 0 for no effect and ±100 for the full control effect
Outline: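 Luminescence from a Glycoprotein IIb promoter–driven luciferase reporter served as read-out in murine Ba/F3 cells carrying the human TPO receptor. Cells, deprived of IL-3 overnight, received compounds with 26 pM TPO and were incubated 24 hrs at 37 C.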

[8] = biological target: Muscarinic acetylcholine receptor M1 (Rattus norvegicus) (UniProt P08482); test: qHTS Assay for Antagonists of Acetylcholine Muscarinic M1 Receptor: Kinetic Measurement of Intracellular Calcium Response (AID 943);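 also: Fluo-4 calcium signal as peak divided by basal fluorescence over 4 min; nearly all actives have a fitted effect of over 75% in size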
Outline: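 CHO cells stably expressing rat M1 were loaded with no-wash Fluo-4 dye for 1 h at 37C, pre-incubated 10 min with compound, then challenged with EC80 carbachol (100 nM final); kinetic calcium read 4 min, peak/basal ratio.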

[9] = biological target: Pyruvate kinase (Leishmania mexicana) (UniProt Q27686); test: qHTS Validation Assay for Inhibitors of Leishmania Mexicana Pyruvate Kinase (AID 945);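 also: 0% = DMSO only neutral control wells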
Outline: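 Read-out: luminescence from PKLight stop/detection reagent, data normalized to DMSO. Reaction: 0.2 nM E451W LmPYK, 0.5 mM PEP, 0.1 mM ADP, pH 7.2, 1 h room temperature.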

[10] = biological target: Pyruvate kinase PKM (Homo sapiens) (UniProt P14618); test: qHTS Assay for Activators of Human Muscle Pyruvate Kinase (AID 954; active = well fitted curve in the direction sought with a large enough effect, not every such curve was filed as active;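 also: 0% = uninhibited enzyme and -100% = no enzyme or full thiadiazolimine inhibition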)
Outline: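 Human PKM2 activity is measured as ATP generation, detected by luciferase-coupled luminescence. The enzyme (0.1 nM) acts on 0.5 mM PEP and 0.1 mM ADP for 1 h at ambient temperature; data are normalized to uninhibited and full-inhibition wells.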

[11] = biological target: Alpha-galactosidase A (Homo sapiens) (UniProt P06280); test: Counterscreen for Glucocerebrosidase Inhibitors: qHTS Assay for Human alpha-Galactosidase at pH 4.5 (AID 992); also: 0% is about no effect
Outline: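 Quantitative HTS: compounds tested from 0.7 nM up to 77 uM against 2 nM enzyme with 80 uM 4-MU alpha-D-galactopyranoside. The 20 min room-temperature reaction is stopped with 1M NaOH/1M glycine, pH 10.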

[12] = biological target: alpha-glucosidase (Oryza sativa, rice) (UniProt Q653V4); test: Counterscreen for Glucocerebrosidase Inhibitors: qHTS Assay for Rice alpha-Glucosidase at pH 5.0 (AID 997);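 also: 0% = full activity with enzyme and -100% = basal without enzyme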
Outline: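 Rice alpha-glucosidase (4 nM final) with 400 uM 4-methylumbelliferyl-alpha-D-glucopyranoside in citrate buffer pH 5.0, 20 min at room temperature, stopped at pH 10; fluorescence 365/440 nm, compounds 0.7 nM–77 uM, AC50 from Hill fits.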

[13] = Validation of Assay for Modulators of Lamin A Splicing (AID 1459; active = well fitted curve in the direction sought with a large enough effect in the signal ratio; the % refers to the signal ratio;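 also: cells exposed to compound for two days before reading; 0% is about no effect; ratio rise marks activators and ratio drop marks inhibitors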)
Outline: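 HeLa S3 lamin A-EGFP/DsRed2 stable clone, 600 cells/well, Opti-MEM 2% FBS; compounds by pin tool; 48 hrs, 37 °C/5% CO2; Acumen 488 nm scan, objects 10-100 um; GFP/RFP intensity ratio.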

[14] = qHTS Assay for Lipid Storage Modulators (AID 1519; calls by dose curve); details: Drosophila S3 cells, BODIPY lipid droplet/cell ratio, laser cytometry, cells loaded with oleic acid
Outline: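 Cells seeded at 5,000 per well were treated with compounds over a concentration series and loaded with oleic acid (400 uM, as added). Lipid droplet fluorescence (488 nm excitation, 500-530 nm channel) was read by laser-scanning cytometry and normalized to 20 uM Triacsin C.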

[15] = biological target: DNA repair nuclease/redox regulator APEX1 (Homo sapiens) (UniProt P27695); test: qHTS Validation Assay for Inhibitors of the Human Apurinic/apyrimidinic Endonuclease 1 (APE1) (AID 1705)
Outline: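 qHTS, 1536-well. APE1 + cpd 15 min RT → 50 nM TAMRA/BHQ-2 THF-abasic dsDNA substrate → kinetic fluorescence, 3 reads/60 s; delta(read3−read1) = reaction progress. No-enzyme buffer = negative control.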

[16] = Counterscreen for APE1 Inhibitors: Fluorescent Dye Displacement Validation Assay (AID 1707);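 also: plate controls were ThO with dsDNA and no compound for no effect and ThO without dsDNA for full effect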
Outline: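 Compounds are scored by their ability to displace Thiazole Orange (250 nM) from a 50 nM TAMRA-tagged duplex bearing a tetrahydrofuran abasic site. Buffer is 50 mM Tris-HCl pH7.5, 50mM NaCl, 2 mM MgCl2, 0.01% Tween-20.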

[17] = biological target: Endonuclease 4 (Escherichia coli (strain K12)) (UniProt P0A6C1); test: Counterscreen for APE1 Inhibitors: qHTS Validation Assay for Inhibitors of Endonuclease IV (AID 1708); also: % is scaled to controls: 0 for no effect and ±100 for the full control effect
Outline: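 2 nM enzyme was preincubated with compounds for 15 min at room temperature in 50 mM Tris-HCl pH 7.5, 50 mM NaCl, 2 mM MgCl2, 1 mM DTT, 0.01% Tween-20. 50 nM THF-abasic TAMRA/BHQ-2 duplex substrate started the reaction.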

[18] = qHTS for differential inhibitors of proliferation of Plasmodium falciparum line 7G8 (AID 1815);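 also: parasite growth measured after three days of incubation; plate controls were vehicle wells for no effect and reference inhibitor wells for full effect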
[19] = qHTS for differential inhibitors of proliferation of Plasmodium falciparum line GB4 (AID 1816); details: Potency: Plasmodium falciparum GB4 proliferation inhibition;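 also: parasite growth measured after 72 h incubation; 0% = vehicle DMSO and -100% = reference inhibitor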
[20] = qHTS for differential inhibitors of proliferation of Plasmodium falciparum line 3D7 (AID 1876);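 also: parasite growth measured after three days of culture; 0% = vehicle wells and -100% = reference inhibitor wells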
[21] = qHTS for differential inhibitors of proliferation of Plasmodium falciparum line D10 (AID 1877);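 also: parasites grown with compound for 72 h before DNA staining; plate controls were vehicle wells for no effect and reference inhibitor wells for full effect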
[22] = qHTS for differential inhibitors of proliferation of Plasmodium falciparum line Dd2 (AID 1882); details: Potency: Plasmodium falciparum Dd2 proliferation inhibition;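 also: compound exposure of 72 h on infected erythrocytes; plate controls were DMSO vehicle for no effect and 0.29 µM artemisinin for full effect; nearly all actives have a fitted effect of over 65% in size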
Outline: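 SYBR Green I DNA fluorescence read-out, ex 485/em 535 nm. Signals were normalized to 0.29 uM artemisinin and DMSO wells, then corrected using vehicle-only plates flanking each stack. Parasite growth ran 72 h in erythrocytes before lysis.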

[23] = qHTS for differential inhibitors of proliferation of Plasmodium falciparum line W2 (AID 1883); details: Potency: Plasmodium falciparum W2 proliferation inhibition;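 also: parasites grown with compound for 72 h before lysis and staining; 0% = vehicle wells and -100% = control inhibitor wells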
[24] = qHTS for differential inhibitors of proliferation of Plasmodium falciparum line HB3 (AID 1886); details: Potency: Plasmodium falciparum HB3 proliferation inhibition;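 also: parasites grown with compound for 72 h before SYBR Green readout; plate controls were vehicle for no effect and reference inhibitor for full effect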
[25] = biological target: ATP-dependent DNA helicase Q1 (Homo sapiens) (UniProt P46063); test: qHTS Validation Assay for Inhibitors of RecQ-Like Dna Helicase 1 (RECQ1) (AID 2353);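 also: plate controls were DMSO vehicle for no effect and enzyme-free control for full effect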
Outline: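 50 nM RECQ1T1 preincubated 15 min with compound in Tris pH 8.0 buffer with MgCl2, DTT, Tween-20 and 2.5 ug/ml poly(dI-dC); started with 200 nM TAMRA/BHQ-2 forked duplex and 2 mM ATP. Unwinding read as fluorescence (525/598 nm), two reads 2 h apart.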

[26] = Validation screen for small molecules that induce DNA re-replication in MCF 10A normal breast cells (AID 463097); also: 0% is about no effect; nearly all actives have a fitted effect of over 60% in size
Outline: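 Image-based qHTS: normal breast cells are incubated with compound for 48 hr, stained with Hoechst, and scanned for total nuclear fluorescence. Compounds raising the fraction of nuclei with elevated DNA content count as re-replication inducers.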

[27] = Quantitative high throughput screen for delayed death inhibitors of the malarial parasite plastid, 96 hour incubation (AID 488745); also: % is scaled to controls: 0 for no effect and ±100 for the full control effect; nearly all actives have a fitted effect of over 70% in size
Outline: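 P. falciparum carrying an integrated firefly luciferase reporter, grown in erythrocytes (2% hematocrit, 0.1% parasitemia final) in RPMI 1640/0.5% Albumax, was exposed to compound for 96 h (two generations) at 37 C, 5% CO2. Luminescence decrease indicated growth inhibition.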

[28] = Quantitative high throughput screen for delayed death inhibitors of the malarial parasite plastid, 48 hour incubation (AID 488752); also: % is scaled to controls: 0 for no effect and ±100 for the full control effect; nearly all actives have a fitted effect of over 65% in size
Outline: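 Erythrocytes infected with P. falciparum carrying an integrated firefly luciferase reporter (2% hematocrit, 0.1% parasitemia final) were exposed to compounds in RPMI 1640/0.5% Albumax for 48 h at 37 C, 5% CO2. Growth inhibition was scored as reduced luminescence.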

[29] = biological target: M-phase phosphoprotein 8 (Homo sapiens) (UniProt Q99549); test: qHTS Validation Assay for Inhibitors for MPP8 Chromodomain Interactions with Methylated Histone Tails (AID 488949);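 also: 50 nM MPP8 with 50 nM peptide preformed then compounds added for 30 min; AlphaScreen signal from MPP8 chromodomain bound to biotinylated H3K9me3 peptide; top concentration of the series differs between compounds; % is scaled to controls: 0 for no effect and ±100 for the full control effect; nearly all actives have a fitted effect of over 55% in size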
Outline: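 50 nM MPP8 + 50 nM b-H3K9me3 peptide, PBS pH 7.4/0.01% Tween-20, 30 min RT; + cpd 30 min RT; + AlphaScreen donor/Ni-chelate acceptor beads 10 ug/mL final, 30 min dark; luminescence read.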

[30] = biological target: Thyrotropin receptor (Homo sapiens) (UniProt P16473); test: qHTS Assay for Antagonists of the Thyroid Stimulating Hormone Receptor (AID 488980); also: 0% is about no effect
Outline: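 Readout is cAMP by HTRF competition between cellular cAMP and cAMP-d2 for a cryptate-labelled antibody. Antagonism was assessed in TSHR-transfected HEK293 cells stimulated with 4 nM TSH (EC80, final) in the presence of RO 20-1724.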

[31] = biological target: Thyrotropin-releasing hormone receptor (Homo sapiens) (UniProt P34981); test: qHTS for Small Molecule Agonists and Allosteric Enhancers of Human TRH Receptor: Validation Screen for Agonists (AID 493127;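 active = calcium activation more than 3 SD above the typical response in the agonist read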;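 also: intracellular calcium rise by fluo-8 fluorescence before TRH EC20 addition; 0% is about no effect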); details: TRH receptor agonist cell assay; at 2 µM; stronger effect = higher value
Outline: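 TRHR-expressing cells were plated overnight in serum-containing medium, then loaded with fluo-8 calcium dye at room temperature for 30 min–1.5 h. After a 10 s baseline, compound was pin-transferred and calcium fluorescence (ex 480/em 530) read kinetically for agonist response.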

[32] = biological target: Galactokinase (Homo sapiens) (UniProt P51570); test: qHTS Validation Assay for Inhibitors of Human Galactokinase (GALK) (AID 493189); also: 0% is about no effect
Outline: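 5 nM GALK / 100 uM galactose / 35 uM ATP, 20 mM HEPES pH8.0, 5 mM MgCl2, 60 mM NaCl, 1 mM DTT, 0.01% BSA (final). RT 1 h; Kinase-Glo Plus luminescence.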

[33] = Validation screen for small molecules that induce DNA re-replication in SW480 colon adenocarcinoma cells (AID 504364); also: 0% is about no effect
Outline: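 SW480 cells seeded at 250 per well were exposed to compound or DMSO for 48 hr at 37 C, 5% CO2, then stained with Hoechst for 40 min. DNA content per nucleus was imaged (405 nm ex, 500-530 nm em).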

[34] = biological target: Voltage-gated inwardly rectifying potassium channel KCNH2 (Homo sapiens) (UniProt Q12809); test: qHTS Assay for Small Molecule Inhibitors of the Human hERG Channel Activity (AID 588834);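 also: top concentration of the series differs between compounds; % is scaled to controls: 0 for no effect and ±100 for the full control effect; lower thallium flux fluorescence means stronger hERG block; nearly all actives have a fitted effect of over 50% in size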
Outline: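 hERG-BacMam U2OS, 2000 cells/well; 0.7X FluxOR loading 1 hr RT dark; cpd ~10 min 37 °C; stim buffer; FDSS fluorescence 2 min @ 1 s; AC50 Hill fit.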

[35] = test system: Zika virus NS2B-NS3 protease; test: Primary screen GU AMC qHTS for Zika virus inhibitors (AID 1347154);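 also: 0% = no-inhibitor control and -100% = no-enzyme control; nearly all actives have a fitted effect of over 70% in size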
Outline: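 Unlinked Zika NS2B hydrophilic domain/NS3 protease domain noncovalent complex (25 nM final) in 10 mM Tris-HCl pH 8.0, 0.01% Tween 20, with AMC peptide substrate. Fluorescence (ex 340, em 450 nm) change over 15 min, room temperature; percent inhibition fitted to 4-parameter Hill equation.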

[36] = Primary qHTS for small molecule stabilizers of the endoplasmic reticulum resident proteome: Secreted ER Calcium Modulated Protein (SERCaMP) assay (AID 1508630); also: % is scaled to controls: 0 for no effect and ±100 for the full control effect
Outline: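 GLuc-SERCaMP-expressing SH-SY5Y cells, pretreated 16 h with compound, are challenged with thapsigargin to empty ER calcium stores; after 4 h, coelenterazine is added directly to the medium and luminescence is imaged.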

Chain of Glucocorticoid receptor (Homo sapiens) (P04150 whole entry, looked up, the tested form may be a part): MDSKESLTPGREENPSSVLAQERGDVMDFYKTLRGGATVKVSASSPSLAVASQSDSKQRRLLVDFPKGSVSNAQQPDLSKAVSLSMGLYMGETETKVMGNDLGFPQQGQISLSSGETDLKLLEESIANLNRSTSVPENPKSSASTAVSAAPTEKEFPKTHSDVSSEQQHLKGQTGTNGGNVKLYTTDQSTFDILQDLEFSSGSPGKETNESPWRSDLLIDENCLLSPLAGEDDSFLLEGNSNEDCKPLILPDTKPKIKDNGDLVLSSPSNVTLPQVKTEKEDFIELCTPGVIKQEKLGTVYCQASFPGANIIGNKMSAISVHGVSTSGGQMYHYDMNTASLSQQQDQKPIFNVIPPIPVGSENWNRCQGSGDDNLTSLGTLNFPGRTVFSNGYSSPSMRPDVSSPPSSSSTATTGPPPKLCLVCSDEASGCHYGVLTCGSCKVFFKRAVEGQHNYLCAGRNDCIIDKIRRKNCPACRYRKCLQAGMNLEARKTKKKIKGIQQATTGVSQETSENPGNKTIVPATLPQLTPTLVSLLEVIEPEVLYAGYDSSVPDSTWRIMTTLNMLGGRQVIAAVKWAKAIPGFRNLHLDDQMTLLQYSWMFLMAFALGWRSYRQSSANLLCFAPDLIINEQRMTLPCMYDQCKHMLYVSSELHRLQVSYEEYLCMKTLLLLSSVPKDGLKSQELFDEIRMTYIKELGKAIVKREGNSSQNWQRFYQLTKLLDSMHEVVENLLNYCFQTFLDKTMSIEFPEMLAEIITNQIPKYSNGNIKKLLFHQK
Chain of Pyruvate kinase (Leishmania mexicana) (Q27686 2-499 E452W): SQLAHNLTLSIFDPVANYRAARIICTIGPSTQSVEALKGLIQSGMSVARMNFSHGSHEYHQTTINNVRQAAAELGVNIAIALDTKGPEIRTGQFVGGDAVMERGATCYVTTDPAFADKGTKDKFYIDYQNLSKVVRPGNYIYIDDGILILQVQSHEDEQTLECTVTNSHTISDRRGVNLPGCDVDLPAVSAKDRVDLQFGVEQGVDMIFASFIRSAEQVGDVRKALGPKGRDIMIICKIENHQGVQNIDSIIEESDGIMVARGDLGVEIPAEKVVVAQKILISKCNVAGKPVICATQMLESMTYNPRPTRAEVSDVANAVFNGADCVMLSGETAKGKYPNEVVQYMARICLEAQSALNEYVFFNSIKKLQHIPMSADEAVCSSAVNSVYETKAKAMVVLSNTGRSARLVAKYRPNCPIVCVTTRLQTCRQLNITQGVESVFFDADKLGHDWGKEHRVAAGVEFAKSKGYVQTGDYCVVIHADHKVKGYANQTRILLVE
Chain of Alpha-galactosidase A (Homo sapiens) (P06280 whole entry, looked up): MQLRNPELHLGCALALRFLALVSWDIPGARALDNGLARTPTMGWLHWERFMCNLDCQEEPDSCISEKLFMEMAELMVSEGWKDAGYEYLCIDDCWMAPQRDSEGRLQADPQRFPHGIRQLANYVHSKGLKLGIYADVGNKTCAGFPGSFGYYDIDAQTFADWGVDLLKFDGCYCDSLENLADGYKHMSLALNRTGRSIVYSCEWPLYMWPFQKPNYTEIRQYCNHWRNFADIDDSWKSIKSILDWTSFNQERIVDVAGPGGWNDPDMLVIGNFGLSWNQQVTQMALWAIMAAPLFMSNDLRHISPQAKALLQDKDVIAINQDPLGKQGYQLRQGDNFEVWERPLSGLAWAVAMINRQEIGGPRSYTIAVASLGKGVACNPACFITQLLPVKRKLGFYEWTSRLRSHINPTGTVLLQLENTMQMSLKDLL
Chain of Thyrotropin-releasing hormone receptor (Homo sapiens) (P34981 whole entry, looked up): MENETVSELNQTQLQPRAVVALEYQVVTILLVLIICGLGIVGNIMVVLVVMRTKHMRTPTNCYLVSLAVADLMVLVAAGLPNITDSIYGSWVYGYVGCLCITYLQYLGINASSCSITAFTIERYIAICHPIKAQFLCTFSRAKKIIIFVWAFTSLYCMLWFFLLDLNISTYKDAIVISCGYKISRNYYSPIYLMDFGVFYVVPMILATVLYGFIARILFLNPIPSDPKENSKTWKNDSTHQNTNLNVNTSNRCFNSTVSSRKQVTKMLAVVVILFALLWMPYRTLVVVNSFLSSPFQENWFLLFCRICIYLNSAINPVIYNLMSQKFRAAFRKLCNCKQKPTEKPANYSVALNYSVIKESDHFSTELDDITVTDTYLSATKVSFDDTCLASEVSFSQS
Chain of 3',5'-cyclic-AMP phosphodiesterase 4B (Homo sapiens) (Q07343 whole entry, looked up): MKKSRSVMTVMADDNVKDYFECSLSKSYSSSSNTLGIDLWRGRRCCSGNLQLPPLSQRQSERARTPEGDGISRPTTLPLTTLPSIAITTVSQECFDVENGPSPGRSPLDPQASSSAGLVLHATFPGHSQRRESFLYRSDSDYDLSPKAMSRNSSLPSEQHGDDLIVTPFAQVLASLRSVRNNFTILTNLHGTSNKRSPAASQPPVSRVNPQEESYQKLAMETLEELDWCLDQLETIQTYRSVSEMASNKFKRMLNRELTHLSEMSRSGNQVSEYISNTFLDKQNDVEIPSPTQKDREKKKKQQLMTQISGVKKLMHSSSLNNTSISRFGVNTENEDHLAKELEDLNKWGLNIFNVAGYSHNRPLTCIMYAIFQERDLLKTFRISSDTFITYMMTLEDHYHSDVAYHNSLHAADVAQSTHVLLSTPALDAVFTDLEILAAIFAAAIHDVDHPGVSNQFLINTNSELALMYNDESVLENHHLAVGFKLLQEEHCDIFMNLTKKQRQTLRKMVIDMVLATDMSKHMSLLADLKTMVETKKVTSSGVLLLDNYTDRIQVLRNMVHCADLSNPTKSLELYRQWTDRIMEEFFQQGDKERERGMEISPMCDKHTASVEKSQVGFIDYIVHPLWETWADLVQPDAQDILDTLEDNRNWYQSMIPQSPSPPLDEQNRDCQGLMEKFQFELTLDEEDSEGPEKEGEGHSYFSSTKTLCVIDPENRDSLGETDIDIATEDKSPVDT
Chain of M-phase phosphoprotein 8 (Homo sapiens) (Q99549 whole entry, looked up): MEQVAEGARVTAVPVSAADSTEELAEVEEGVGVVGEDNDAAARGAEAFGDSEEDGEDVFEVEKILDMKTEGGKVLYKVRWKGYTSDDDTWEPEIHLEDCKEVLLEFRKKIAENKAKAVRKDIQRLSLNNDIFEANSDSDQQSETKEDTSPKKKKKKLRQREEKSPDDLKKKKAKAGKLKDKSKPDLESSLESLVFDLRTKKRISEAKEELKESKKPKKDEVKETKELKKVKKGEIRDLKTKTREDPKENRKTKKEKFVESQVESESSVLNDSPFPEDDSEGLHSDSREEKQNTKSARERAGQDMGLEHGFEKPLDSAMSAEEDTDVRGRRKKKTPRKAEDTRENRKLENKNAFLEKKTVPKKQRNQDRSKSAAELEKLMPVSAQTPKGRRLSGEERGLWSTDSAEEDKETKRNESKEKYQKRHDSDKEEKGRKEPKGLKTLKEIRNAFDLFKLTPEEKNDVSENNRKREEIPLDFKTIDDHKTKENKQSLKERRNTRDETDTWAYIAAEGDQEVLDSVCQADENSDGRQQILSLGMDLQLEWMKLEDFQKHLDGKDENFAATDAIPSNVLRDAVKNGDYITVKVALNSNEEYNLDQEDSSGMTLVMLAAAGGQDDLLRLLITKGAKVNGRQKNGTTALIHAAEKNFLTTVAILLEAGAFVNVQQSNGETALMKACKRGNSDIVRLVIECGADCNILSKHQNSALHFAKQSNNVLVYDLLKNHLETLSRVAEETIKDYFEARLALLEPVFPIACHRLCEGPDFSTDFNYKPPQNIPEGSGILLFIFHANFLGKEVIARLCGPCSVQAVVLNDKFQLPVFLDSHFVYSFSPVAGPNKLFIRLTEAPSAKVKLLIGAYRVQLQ
Chain of Pyruvate kinase PKM (Homo sapiens) (P14618 whole entry, looked up): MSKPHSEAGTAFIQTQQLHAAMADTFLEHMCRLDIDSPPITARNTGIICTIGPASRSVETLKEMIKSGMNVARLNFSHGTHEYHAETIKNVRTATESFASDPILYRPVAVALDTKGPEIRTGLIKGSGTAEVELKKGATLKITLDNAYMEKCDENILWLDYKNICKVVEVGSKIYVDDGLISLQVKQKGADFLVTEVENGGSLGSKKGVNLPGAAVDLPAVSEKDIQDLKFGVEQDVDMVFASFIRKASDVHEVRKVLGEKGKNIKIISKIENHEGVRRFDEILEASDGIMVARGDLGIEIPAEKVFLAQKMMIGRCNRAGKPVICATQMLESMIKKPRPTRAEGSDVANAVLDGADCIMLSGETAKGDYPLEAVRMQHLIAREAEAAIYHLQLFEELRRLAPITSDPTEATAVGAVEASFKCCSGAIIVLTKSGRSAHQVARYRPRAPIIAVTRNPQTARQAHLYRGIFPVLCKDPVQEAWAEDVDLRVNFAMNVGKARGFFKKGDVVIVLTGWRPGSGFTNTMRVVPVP
Chain of DNA repair nuclease/redox regulator APEX1 (Homo sapiens) (P27695 whole entry, looked up): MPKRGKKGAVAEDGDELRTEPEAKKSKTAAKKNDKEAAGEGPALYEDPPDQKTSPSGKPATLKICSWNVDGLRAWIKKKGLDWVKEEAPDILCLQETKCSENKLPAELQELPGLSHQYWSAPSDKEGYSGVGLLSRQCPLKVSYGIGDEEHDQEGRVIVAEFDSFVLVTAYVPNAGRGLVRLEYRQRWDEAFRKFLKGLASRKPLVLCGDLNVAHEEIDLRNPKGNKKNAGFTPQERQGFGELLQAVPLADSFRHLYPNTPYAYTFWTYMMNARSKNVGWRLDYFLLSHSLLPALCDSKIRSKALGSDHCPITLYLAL
Chain of Galactokinase (Homo sapiens) (P51570 whole entry, looked up): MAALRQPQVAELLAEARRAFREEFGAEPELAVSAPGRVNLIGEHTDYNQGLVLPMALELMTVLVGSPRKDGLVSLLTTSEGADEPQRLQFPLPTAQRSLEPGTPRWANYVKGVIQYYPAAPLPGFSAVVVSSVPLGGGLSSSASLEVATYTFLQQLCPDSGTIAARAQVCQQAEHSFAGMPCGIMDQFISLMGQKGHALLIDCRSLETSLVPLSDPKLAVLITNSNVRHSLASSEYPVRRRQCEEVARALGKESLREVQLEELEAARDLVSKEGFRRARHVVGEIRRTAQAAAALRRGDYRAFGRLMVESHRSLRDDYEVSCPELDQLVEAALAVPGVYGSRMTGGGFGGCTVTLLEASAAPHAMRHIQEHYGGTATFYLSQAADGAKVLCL

CCCn1c(=O)c2[nH]c(-c3ccc(OCC(=O)Nc4ccc(C#N)cc4)cc3)nc2n(CCC)c1=O
inactive: activity change, negative = inhibition [1] -2.44% | activity change, negative = inhibition [2] -7.64% | activity, negative = inhibition [3] -13.8% | Potency [4] > 46 µM | Potency [5] > 46 µM | Potency [6] | Potency [7] | Potency [8] | Potency [9] | outcome [10] | outcome [11] | outcome [12] | outcome [13] | activity change, negative = inhibition ([14]; at 57.5 µM (top of the series)) 1.01% | Potency [15] | Potency [16] | Potency [17] | Potency [18] | Potency [19] | Potency [20] | Potency [21] | Potency [22] | Potency [23] | Potency [24] | Potency [25] | Potency [26] | Potency [27] | Potency [28] | Potency [29] | outcome [30] | activation [31] 0.938% | outcome [32] | outcome [33] | Potency [34] | Potency [35] | Potency [36]
-12.2%: max response ([14]; measured here: cell count channel max response)
-10.7%: max response ([14]; measured here: lipid channel max response)

From PubChem BioAssay (NCATS)
